# The list is not random: actives were taken first. Their share in the collection is about 6.2%.
# ATXN viability – Viability Counterscreen for Primary qHTS for Inhibitors of ATXN expression; S2 cells (HEK-293 line with an ATXN2-luciferase reporter) viability, CellTiter-Fluor protease fluorescence, 24 h; Potency, µM (highest dose often 56.7 µM), most hits filed as cytotoxic; 0.49% of 400,000 active; AID 651635, 2014; also: nearly all actives have a fitted effect of over 40% in size
# ATXN2 expr inh – Primary qHTS for Inhibitors of ATXN expression; HEK-293 ATXN2-luciferase reporter, luminescence, 24 h; Potency, µM (top dose mostly 57 µM), for inactives: at the highest dose activity change, negative = inhibition, usual class: inhibitors; 0.72% of 360,000 active; also: % is scaled to controls: 0 for no effect and ±100 for the full control effect; nearly all actives have a fitted effect of over 55% in size
#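 qHTS (up to 57 uM final) was run with 24 h compound exposure of reporter cells at 37 °C. Each well was multiplexed: SteadyGlo luminescence measured ATXN2-luciferase expression after a fluorogenic Gly-Phe-AFC viability readout (25 uM final).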
# KB-V1 cytotox – qHTS assay for MDR1-selective chemotherapeutics: Primary screen using the drug-selected MDR subline cells KB-V1; KB-V1 MDR cells viability, CellTiter-Glo, 72 h; Potency, µM (titrated, usually from 46.1 µM), actives largely listed as cytotoxic; 3.4% of 400,000 active; AID 1347076, 2019; also: % is scaled to controls: 0 for no effect and ±100 for the full control effect; nearly all actives have a fitted effect of over 60% in size
#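 Following 72 h at 37 degrees C with compound, KB-V1 cell viability was read by CellTiter-Glo luminescence, medium being phenol-red-free DMEM plus 10% FBS; concentration-response parameters came from normalized, curve-fitted qHTS data.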
# HT1080-NT tox – qHTS for induction of synthetic lethality in tumor cells producing 2HG: qHTS for the HT-1080-NT fibrosarcoma cell line. HT-1080-NT fibrosarcoma viability, CellTiter-Glo ATP luminescence, 48 h. Potency, µM (top dose mostly 46.1 µM), for the others: at the top dose activity, negative = less viability, hits mostly cytotoxic. 1.6% of 360,000 active. AID 686970, 2013;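 also: NT is the 2HG producing partner of a matched IDH1 knockdown line; 0% = DMSO-treated cells and -100% = media-only wells without cells; nearly all actives have a fitted effect of over 55% in size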
#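 A 48-hour cytotoxicity screen used HT-1080-NT cells plated 2 hours before compound delivery. ATP-based CellTiter-Glo luminescence measured viability, normalized to DMSO and no-cell controls.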
# HT1080 IDH1KD tx – qHTS for induction of synthetic lethality in tumor cells producing 2HG: qHTS for the HT-1080-IDH1KD cell line; Potency, µM (doses to about 46.1 µM), for inactives: top-dose activity, negative = toxicity, usual class: cytotoxic; AID 686971, 2013; HT-1080 IDH1 knockdown viability, ATP luminescence, 48 h; 2% of 360,000 active;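 also: 0% = DMSO wells and -100% = cell-free medium wells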
#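 Viability of IDH1-knockdown HT-1080 fibrosarcoma cells was assessed by CellTiter-Glo after 48 h at 37 °C with titrated compound; concentration-effect curves were classified by fit quality and response size.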
# KB-3-1 tox – qHTS assay for MDR1-selective chemotherapeutics: Primary screen using the parental adenocarcinoma cell KB-3-1. Potency, µM (titrated, usually from 46.1 µM), most hits filed as cytotoxic. AID 1347075, 2019. 1.4% of 400,000 active. KB-3-1 viability, CellTiter-Glo ATP luminescence, 72 h; also: % is scaled to controls: 0 for no effect and ±100 for the full control effect; nearly all actives have a fitted effect of over 60% in size
#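 Cytotoxicity in the drug-sensitive parental line KB-3-1 was scored as loss of CellTiter-Glo luminescence following 72 h incubation with compound. Values come from curve fitting of normalized concentration-response data.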
# Numbers without * were called inactive; i = inactive; ? = inconclusive; nt = not tested or not shown; ! = not active in a repeat; [ ] = remark or other dose. Calls follow the shape of the dose curve; as a rule, active = well fitted curve in the direction sought with a large enough effect; inconclusive = small, poorly fitted or top-dose-only effect, or another doubt; inactive = no such curve, though single readings can be large; an effect the other way counts as inactive or inconclusive. Potency is read from the fitted curve at half-maximal effect.
SMILES,ATXN viability,ATXN2 expr inh,KB-V1 cytotox,HT1080-NT tox,HT1080 IDH1KD tx,KB-3-1 tox
COC(=O)c1c(NC(=O)CN2CCC3(O)CCCCC3C2c2cc(OC)ccc2OC)sc(C)c1C (centres undefined),i,-31.3%,?,-12.6%,-19.6%,?
CCS(=O)(=O)N1Cc2ccccc2CC1C(=O)Nc1nc2ccc(C)cc2s1 (centres undefined),i,31.3%,7.31µM*,?,-18.2%,?
CCCCC(CC)C(=O)Oc1ccc(O)c(C(C)(C)C)c1 (centres undefined),?,-34.4%,i,16.4µM*,23.1µM*,i
Cc1cccc(C)c1NC(=O)Cn1cc(S(=O)(=O)Cc2ccc(F)cc2)c2ccccc21,nt,nt,i,nt,nt,i
C(#Cc1ccc(C#CCN2CCOCC2)cc1)CN1CCOCC1,i,3.9%,18.4µM*,-5.1%,2.0%,i
Cc1ccnc(NC(=S)N2CCN(c3ccc(C(F)(F)F)cc3)CC2)c1,nt,nt,i,nt,nt,i
O=C(N/N=C/c1ccncc1)c1cc(C2CC2)nc2ccccc12,i,0.1%,i,-7.4%,-9.6%,i
Cc1ccc(NC(=O)c2ccc(-n3cccn3)c([N+](=O)[O-])c2)cc1,i,-8.0%,23.1µM*,-4.2%,-1.0%,i
O=C1[C@@H]2C(Cc3ccc(O)cc3)NC3(C(=O)Nc4ccc(F)cc43)[C@@H]2C(=O)N1c1ccccc1 (some centres undefined),i,6.3%,i,-12.6%,-6.3%,i
CN(C)c1ccc(CCc2ccc(N)cc2)cc1,i,?,i,4.3%,-1.9%,i
O=C(O)c1ccc(N2C(=O)/C(=C/C=C/c3ccccc3)SC2=S)cc1,i,2.6%,i,-2.7%,6.8%,i
COc1ccc(NC(=O)c2ccc(OC(=S)N(C)c3ccc(OC)cc3)cc2)cc1,?,-38.5%,i,-26.2%,-23.9%,i
CC1CCc2cccc3c2N1c1cc(C#N)c(C#N)cc1O3 (centres undefined),?,-8.5%,?,9.7%[9.24 µM],-1.3%,7.31µM*
COc1cc(CNCCN2CCOCC2)ccc1OCc1ccc(Cl)cc1Cl,nt,?,?,25.9µM*,20.6µM*,?
CC(C)C[C@@H](C(=O)NC1CCN(Cc2ccccc2)CC1)N1C(=O)N2CCc3c([nH]c4ccccc34)[C@@]2(C)C1=O,25.1µM*,?,?,?,?,?
Cn1nc(-c2ccccc2F)c2cc(C(=O)NCc3cccc(Cl)c3)sc21,?,?,i,nt,nt,i
CCCC(=O)NC(c1ccc(C(C)C)cc1)c1ccc2cccnc2c1O (centres undefined),i,?,?,-9.3%,?,5.17µM*
CC(Oc1ccccc1)C(=O)N1CCc2ccccc2C1 (centres undefined),i,-3.1%,i,?,8.9%,i
COc1ccc(CCc2nnc(CCC(=O)N(C)Cc3ccnc4ccccc34)o2)cc1,?,-5.7%,i,?,20.6µM*,i
COc1cc(/C=C/c2ccc3cccc(O)c3n2)cc(OC)c1OC,?,15.8µM*,?,8.2µM*,6.51µM*,?
Cc1nc2c(-c3ccccc3)c(C)nn2c(C)c1CCC(=O)N1CCN(c2ccccc2)CC1,i,-6.0%,i,nt,nt,i
Cc1ccc(S(=O)(=O)Oc2ccccc2/C=N/NC(N)=S)cc1,i,-20.9%,?,4.47µM*,?,6.51µM*
CC(C)(C)c1ccc(O)c(O)c1,70.8µM*!,39.8µM*!,i,?,?,?
O=C(Cn1cc(/C=C\[N+](=O)[O-])c2ccccc21)Nc1ccccc1,nt,?,?,?,3.66µM*,?
COc1ccc(S(=O)(=O)N2CCC(c3nnc(-c4ccccc4C)o3)CC2)c(OC)c1,7.94µM*,3.55µM*,i,nt,nt,i

# High-throughput results (PubChem BioAssay)
